# Results reported in PubChem BioAssay AID602358 (National Center for Advancing Translational Sciences (NCATS), 2012).
# Inconclusive results are not listed. The source made the active and inactive calls. The call rests on the fitted dose curve; in most records, active means well fitted inhibition curve with a large enough effect; inconclusive means small, poorly fitted or top-dose-only effect; inactive means flat fitted curve, though single readings scatter.
# Molecular target: Luciferin 4-monooxygenase (Photinus pyralis) (UniProt P08659)
# Sequence (P08659 whole entry, looked up): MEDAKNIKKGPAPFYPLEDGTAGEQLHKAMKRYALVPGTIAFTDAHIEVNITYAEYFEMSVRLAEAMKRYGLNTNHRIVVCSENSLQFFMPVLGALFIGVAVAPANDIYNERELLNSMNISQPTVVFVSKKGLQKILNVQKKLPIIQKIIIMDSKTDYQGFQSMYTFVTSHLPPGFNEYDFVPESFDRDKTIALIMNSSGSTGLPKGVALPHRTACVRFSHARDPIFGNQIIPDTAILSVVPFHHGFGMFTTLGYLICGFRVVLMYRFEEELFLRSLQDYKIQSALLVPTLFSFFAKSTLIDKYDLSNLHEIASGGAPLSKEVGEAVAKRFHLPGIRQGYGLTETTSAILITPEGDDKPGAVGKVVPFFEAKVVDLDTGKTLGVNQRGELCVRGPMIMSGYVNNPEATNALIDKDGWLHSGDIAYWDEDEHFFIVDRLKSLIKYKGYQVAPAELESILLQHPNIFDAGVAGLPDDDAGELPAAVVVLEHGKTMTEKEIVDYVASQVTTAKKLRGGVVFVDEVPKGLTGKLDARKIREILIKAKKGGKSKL
# Test: FLuc inhibitory activity for the follow-up compounds in a biochemical assay with Km concentrations of substrate and 500microM CoASH
# Conditions: purified FLuc, Km substrates + 500 uM CoASH, luminescence; series mostly up to 57.5 µM
# Outline: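 Twelve-point compound titrations (final ~60uM to 0.3nM) added to substrate mix of 10uM luciferin, 10uM ATP, 500 uM CoASH at pH 7.5, then 10nM firefly luciferase enzyme. Light output imaged directly.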
row,SMILES,Potency
1,O=C(Nc1ccccc1-c1nc2ccccc2s1)c1cccnc1,inactive
2,COc1ccc2nc(NC(=O)c3cnccn3)sc2c1,0.919 µM (active)
3,O=C(O)c1cccc(NC(=O)c2ccc(Cl)c(S(=O)(=O)N3CCCCCC3)c2)c1,2.91 µM (active)
4,Cc1cccc(C(=O)Nc2ccccc2C(=O)Nc2ccc(C(=O)O)cc2)c1,5.8 µM (active)
5,Cc1c(NS(C)(=O)=O)cccc1-c1nc2ccccc2s1,3.66 µM (active)
